According to PubChem BioAssay AID488890 (Southern Research Specialized Biocontainment Screening …, 2010):
The whole screen tested about 320,000 compounds, of which about 1,300 (0.41%) were called active. Inconclusive results (about 3%) are left out. How the calls were made is not given here. Only a sample is shown. Results with a measured potency or affinity are listed apart.

Assay: growth inhibition of non-replicating M. tuberculosis (AID 488890);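 further: plate controls were DMSO cells for no effect and high antibiotic wells for full effect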
Conditions: Mycobacterium tuberculosis non-replicating, at 25 µM, stronger effect = higher value

SMILES	inhibition [%]
CC1CCN(C(=O)CN(CCc2ccccc2)S(C)(=O)=O)CC1	-0.19
O=C(O)CCN1C(=O)/C(=C\c2ccncc2)SC1=S	38.8
O=C(O)CCCN1C(=O)/C(=C/c2ccncc2)SC1=S	65
Cn1c(CNC(=O)CNS(=O)(=O)c2ccccc2)cc(=O)n(C)c1=O	-2.98
CCCCn1c(N)c(N(CC)C(=O)CCc2ccccc2)c(=O)[nH]c1=O	9.68
O=C(c1cccc2ccccc12)N1CCCCC1	-8.51
O=C(c1cccc(F)c1F)N1CCCC1	-8.96
CCOP(=O)(OCC)C(NC(=O)C(F)(F)F)c1ccccc1 (stereo not given)	3.99
CCOc1ccc(C(=O)CC(=O)C(=O)NCCc2ccc(OC)c(OC)c2)cc1	31.3
COc1ccc(S(=O)(=O)CCC(=O)NCCc2cccc(C)c2)cc1	-8.54
Cc1nc2cc(NS(=O)(=O)c3ccccc3F)ccc2s1	3.43
COc1ccccc1Oc1cc(-n2nc(C)cc2C)ncn1	30
CCOC(=O)c1cnc(Nc2nc3ccccc3o2)nc1CSC(=S)N(CC)CC	28.1
CCOC(=O)c1cnc(Nc2nc3ccccc3o2)nc1CSc1ncccn1	1.64
CCn1ncc(C(=O)Nc2ccc(F)cc2)c1C	-7.3
O=C(CCn1c(=S)[nH]c2ccccc2c1=O)Nc1cccc(Cl)c1	-2.2
N=c1n(Cc2ccccc2)c2ccccc2n1CC(O)COc1ccccc1 (stereo not given)	70.8
COc1ccccc1OCC(O)Cn1c(=N)n(Cc2ccccc2)c2ccccc21 (stereo not given)	45
CC(=O)Nc1ccc(OCC(O)Cn2nc(C)c(C(C)=O)c2C)cc1 (stereo not given)	-9.63
COc1ccc(C(=O)C2CCCN(C(=O)c3c4c(nn3C)CCCC4)C2)cc1F (stereo not given)	-19.7
COC(=O)Cc1ccc(NC(=O)c2ccc(Br)o2)cc1	72.6
COC(=O)c1ccc(NC(=O)C2C3C=CC(O3)C2C(=O)O)cc1 (stereo not given)	5.13

SMILES	inhibition [%]
O=C(Nc1ccc2c(c1)Cc1ccccc1-2)c1ccc(Br)o1	53.9
CCOC(=O)c1ccc(NC(=O)C2C3C=CC(O3)C2C(=O)O)cc1 (stereo not given)	20.5
CCN(CC)c1ccc(NC(=O)c2ccc(Br)o2)cc1	52.8
Cc1ccc(C(=O)Nc2ccc3c(c2)CCC3)o1	79.8
CC(NC(=O)CCSCCC(=O)NC(C)c1ccccc1)c1ccccc1 (stereo not given)	21.4
Cc1cc(C(=O)N2CCN(c3ccc(F)cc3)CC2)on1	53.3
COc1ccc(C2=NS(=O)(=O)N(C)C(C(=O)Nc3ccc(OC)c(OC)c3)=C2)cc1	17.6
NC(=O)CC(NC(=O)c1ccc(Br)cc1)c1ccc(NC2CCCCCC2)c([N+](=O)[O-])c1 (stereo not given)	7.44
CC1(C)CC(=O)c2cc(C(=O)O)c(=O)n(-c3ccccc3)c2C1	15.2
CC1(C)CC(=O)c2cc(C(=O)Nn3cnnc3)c(=O)n(-c3ccccc3)c2C1	9
COc1ccccc1CCC(=O)OCC(=O)NCc1ccc(OC)c(OC)c1	-1.1
COc1ccccc1C1NC(=O)CCC1[N+](=O)[O-] (stereo not given)	3.51
O=C(O)c1ccccc1Nc1ccc([N+](=O)[O-])c2nonc12	8.28
O=[N+]([O-])c1c(Nc2ccccc2O)ccc2nonc12	61.7
NS(=O)(=O)c1ccc(Nc2ccc([N+](=O)[O-])c3nonc23)cc1	66.5
O=C(O)c1ccc(Nc2ccc([N+](=O)[O-])c3nonc23)cc1	25.2
O=C(O)c1cccc(Nc2ccc([N+](=O)[O-])c3nonc23)c1	16.5
CCOc1ccc(Nc2ccc3nonc3c2[N+](=O)[O-])cc1	-4.04
COc1ccccc1N1C(=S)N=C(Nc2c(C)cccc2C)C12CCCC2	15.9
CC(C)(C)NC(=O)C1CCCN(S(=O)(=O)c2ccc(-n3cnnn3)cc2)C1 (stereo not given)	17
COC(=O)CNC(=O)CSc1nnc2cc(C)c3ccccc3n12	-0.34
CC(/C=C/C1[C@H](C)C[C@H](O[C@@H]2O[C@H](CO)[C@@H](O)[C@H](O)[C@H]2O)CC1(C)C)O[C@H]1O[C@H](CO)[C@@H](O)[C@H](O)[C@H]1O (stereo not given in full)	-10.5

SMILES	inhibition [%]
Cc1ccc2c(-c3ccc([N+](=O)[O-])cc3)cc(=O)[nH]c2c1	-4.88
Cc1ccc2nc(NCc3ccco3)c(C=NCc3ccco3)c(=O)n2c1	0.74
Cc1cccn2c(=O)c(C=Nc3ccccc3)c(NCc3ccco3)nc12	56.2
O=C(CN1CCN(S(=O)(=O)c2ccccc2)CC1)NC(=O)NCc1ccco1	1.38
O=C(O)c1ccccc1NCc1ccncc1	4.81
C[C@]12CCC(=O)C=C1CCC1C2CC[C@@]2(C)C1CC[C@]2(C)O (stereo not given in full)	11.1
CCCCOC(=O)c1cc(-c2ccc(/C=N/n3cnnc3)o2)ccc1Cl	75.6
CCCCOC(=O)c1ccc(-c2ccc(/C=N/NC(=S)NCC)o2)cc1	73.2
CCOC(=O)c1cc(-c2ccc(/C=N\n3cnnc3)o2)ccc1Cl	10
O=Cc1ccc(-c2ccc(C(=O)O)cc2)o1	-8.13
CC(=O)C1=C(O)C(=O)N(CCC(=O)O)C1c1cccc(F)c1 (stereo not given)	-0.65
O=C(NNc1c2ccccc2nc2ccccc12)c1ccc(O)cc1	42
CCCC(=O)NNc1c2ccccc2nc2ccccc12	74.5
CCOc1ccc(S(=O)(=O)Nc2ccc(C(=O)NCCCN3CCOCC3)cc2)cc1	-11.7
CCC(C)C(NC(=O)C1CCC(C)CC1)C(=O)NCc1ccco1 (stereo not given)	-7.14
C/C(=N\NC(=O)C(c1ccccc1)c1ccccc1)c1ccccn1	78.2
C/C(=N/NC(=O)CNC(=O)c1ccccn1)c1ccc([N+](=O)[O-])cc1	-2.72
O=S(=O)(c1ccc2nc(-c3ccccc3)[nH]c2c1)N1CCN(c2ccc(Cl)cc2)CC1	-14.5
COc1ccc(/C(C)=N/Nc2ccccc2Cl)c(O)c1	9.47
C/C(=N\Nc1ncc(Cl)cc1Cl)c1ccc(OC(F)F)cc1	66.3
COc1ccc([N+](=O)[O-])cc1NC(=O)c1cn(-c2ccc(Cl)cc2)c(=O)c2ccccc12	-16.7
N#CC1=C(N)Oc2nc[nH]c(=O)c2C1c1cccs1 (stereo not given)	-24.7

SMILES	inhibition [%]
Cc1cc(C)n2nc(N)c(N=Nc3cccc(Cl)c3)c2n1	79.2
Cc1cc(C)n2nc(N)c(N=Nc3ccc(Cl)cc3)c2n1	74.1
O=C1N/C(=N/c2ccccn2)SC1Cc1ccccc1 (stereo not given)	61.6
Cc1ccc(CC2S/C(=N/c3ccccn3)NC2=O)cc1 (stereo not given)	21.2
Cn1ccnc1SCC(=O)Nc1cccc(O)c1	1.05
CC/C(=N/Nc1ccccc1Cl)c1cnnc(-c2ccccc2)n1	5.04
COCCNC(=O)Cn1cc(C(=O)c2ccccc2F)c2ccccc21	6.99
CCC(NC(=O)c1cc(COc2cncc(Cl)c2)on1)c1ccc(C)cc1 (stereo not given)	61.6
CCC(NC(=O)c1cc(COc2cncc(Cl)c2)on1)c1ccncc1 (stereo not given)	21.9
COCCCN1C(=O)C(=O)/C(=C(/O)c2ccc(OC(C)C)cc2)C1c1ccc(O)c(OC)c1 (stereo not given)	-2.98
CCc1cc2cccc(C)c2nc1SCC(=O)NNC(=O)c1ccco1	-10.6
C=CCn1c(O)c(C(C)=Nc2ccc(C(=O)O)cc2)c(=O)[nH]c1=O	6.37
C=CCn1c(O)c(C(C)=Nc2ccc(NC(C)=O)cc2)c(=O)[nH]c1=O	-9.1
O=S(=O)(Nc1ccc(Cl)c(Cl)c1)N1CCOCC1	-2.78
O=C(Nc1ccc(Cl)c(Cl)c1)C1=Cc2ccccc2OC1	58
COc1ccc(S(=O)(=O)N2CCCCCC2)cc1NC(=O)CN1C(=O)CNC1=O	13.3
CCNC(=O)C(=O)NCC(c1cccs1)S(=O)(=O)c1ccc(C)cc1 (stereo not given)	2.12
CN(C)c1cc[n+](CC(=O)Nc2ccc(Cl)cc2)cc1	9.15
O=C(O)c1ccccc1-c1nc2cc(Cl)ccc2c(=O)n1O	-1.37
O=c1c2cc(Br)ccc2nc(-c2ccccc2)n1O	78.6
COc1ccccc1-c1nc2cc(Cl)ccc2c(=O)n1O	9.28
CCc1nc2ccc(Br)cc2c(=O)n1-c1ccccc1C(F)(F)F	26.9

SMILES	inhibition [%]
O=C(OCn1nnc2ccccc2c1=O)c1ccc(S(=O)(=O)N2CCOCC2)cc1	33.4
Cc1nn(-c2ccccc2)c(C)c1NC(=O)COC(=O)c1ccccc1OC(F)F	9.15
COc1ccc(NC(=O)C(c2ccccc2)c2ccccc2)c(OC)c1	-2.93
Nc1nc2nc(SCC(=O)N3CCCc4ccccc43)[nH]c2c(=O)[nH]1	0.84
CN(C)CCn1c2c(c(SCC(=O)Nc3ccc4c(c3)OCCO4)nc1=O)CCC2	-16.4
O=C(COC(=O)c1ccc(Br)cc1)NC1CCCC1	46.5
O=C(CNC(=O)c1ccc(Br)o1)NC1CCCCCC1	-0.81
CC1CCN(C(=O)COC(=O)c2cc(Cl)cc(Cl)c2N)CC1	78.5
Nc1c(Cl)cc(Cl)cc1C(=O)OCC(=O)N1CCOCC1	17.1
Cc1ccc(C(=O)OCC(=O)NC2CCCCC2)o1	36.7
O=C(COC(=O)c1cc([N+](=O)[O-])ccc1Cl)NC1CCCC1	73.8
O=C(OCCN1C(=O)c2ccccc2C1=O)c1ccco1	15.3
O=C(OCCCN1C(=O)c2ccccc2C1=O)c1ccco1	10.6
CCc1ccc(CNC(=O)CN2C(=O)COc3ccccc32)cc1	14.8
COc1ccc(S(=O)(=O)N2CCCC2CNC(=O)C(=O)NCc2ccc3c(c2)OCO3)cc1 (stereo not given)	10.3
COC(=O)CCC(=O)OC1(C)C(=O)C=C2C=C(C3CC3)N(C3CCCC3)C=C2C1=O (stereo not given)	21.8
NC1=NC(=O)/C(=C/c2ccc(-c3ccc(S(N)(=O)=O)cc3)o2)S1	-4.9
Cc1ccc2c(C(=O)CN3CCN(C(=O)c4ccco4)CC3)c(C)[nH]c2c1	14
O=C(NC1CCCCC1)C(c1cccnc1)N(C(=O)c1ccc(Cl)nc1)C1CCCCC1 (stereo not given)	20.7
O=C(NC(=S)Nc1ccc2[nH]c(=O)[nH]c2c1)c1ccccc1[N+](=O)[O-]	-4.02
CCNC(=O)CSc1nnc(-c2ccccc2)n1-c1ccc(OCC)cc1	12
O=C1CSC(=Nc2cccc([N+](=O)[O-])c2)N1	17.5
